Source: PubChem BioAssay (several laboratories)
mHtt clearance: mutant huntingtin protein clearance. HeLa Exon1htt(103Q)mCFP, aggregate imaging; zero = plate's median compound well. inhibition, % at 1.5 µM. hit rate 0.42% among 47,000. AID 853;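 active = inhibition of aggregate fluorescence above about 70%, also judged a hit by eye on the cell image, limit read from the data, passing the limit was not always enough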;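 note: cells exposed to compound for three days before fixation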
M1 ag: agonists of M1 muscarinic receptor. B-score at 10 µM. AID 626. hit rate 3% among 64,000. CHO-M1 cells, Fluo-4 calcium fluorescence, agonist mode; active compounds read high;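 active = fluorescence rise, raw or as B-score row- and column-corrected plate score, outside the 99.7% band of its plate's samples, either direction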
M1 antag: antagonists of rat M1 muscarinic receptor. P08482. CHO-M1 cells, Fluo-4 calcium, ACh EC80 antagonist mode; active compounds read low. B-score at 10 µM. hit rate 3.4% among 64,000. AID 628;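 active = calcium fluorescence response, raw or row-and-column corrected B-score, differing from the plate sample mean either way at a set confidence level, mostly lower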
Target sequence (P08482 whole entry, looked up): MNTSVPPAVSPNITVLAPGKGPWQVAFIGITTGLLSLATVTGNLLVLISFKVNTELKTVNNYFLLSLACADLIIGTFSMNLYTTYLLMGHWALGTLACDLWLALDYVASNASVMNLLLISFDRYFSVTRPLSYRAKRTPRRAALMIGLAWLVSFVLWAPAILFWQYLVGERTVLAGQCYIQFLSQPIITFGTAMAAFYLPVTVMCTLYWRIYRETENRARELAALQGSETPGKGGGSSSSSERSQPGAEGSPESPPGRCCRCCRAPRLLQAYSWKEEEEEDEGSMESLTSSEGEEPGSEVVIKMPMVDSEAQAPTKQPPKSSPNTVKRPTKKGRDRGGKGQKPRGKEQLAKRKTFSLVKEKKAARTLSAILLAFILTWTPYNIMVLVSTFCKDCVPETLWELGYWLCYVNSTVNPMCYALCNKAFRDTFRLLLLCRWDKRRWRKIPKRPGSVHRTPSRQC
D1 allo mod: allosteric modulators of human D1 dopamine receptor. P21728. HEK293 D1, CRE-luciferase, dopamine EC30 potentiation; actives deviate in either direction. B-score at 10 µM. hit rate 5.9% among 58,000;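 active = luminescence count or its row- and column-corrected plate score outside the 99.7% band of the plate's sample wells, on either side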
M1 antag confirm: M1 muscarinic receptor (rat) antagonism, confirmed; calcium response (max-min fluorescence) at 10 µM; CHO-M1 cells, Fluo-4 calcium, ACh EC80 antagonism; active compounds read low; shares compounds with M1 antag; hit rate 43% among 1,700;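 active = calcium response below the same-plate mean of wells given acetylcholine alone at its 80%-effect dose, minus 3 SD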;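 note: raw fluorescence intensity difference in arbitrary instrument units and not normalized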
mGluR4 antag: mGluR4 (human) activity, M1 antagonist secondary assay; shares compounds with M1 antag; CHO-mGluR4 calcium flux, Fluo-4 fluorescence, glutamate EC80; active compounds read low; fluorescence response (max-min) at 10 µM; hit rate 0.9% among 1,700;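 active = fluorescence response below the plate's average for near-maximal glutamate wells, less 3 SD of those wells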;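 note: raw unnormalized fluorescence span taken in the window right after glutamate addition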
Numbers without * were called inactive; / = no result given. Most compounds without a hit are left out; they make up all but 9.1% or so of the library.

SMILES | mHtt clearance | M1 ag | M1 antag | D1 allo mod | M1 antag confirm | mGluR4 antag
O=S(=O)(Nc1ccccn1)c1ccc(Cl)cc1 | / | 0.14 | 1.3 | 1.3 | / | /
O=C(c1cc(-c2ccco2)on1)N1CCN(C(c2ccccc2)c2ccccc2)CC1 | -5 | -1.5 | -2.7* | -0.4 | 458 | 170
O=C(NCCCN1CCN(Cc2ccccc2)CC1)C1CCN(c2nnc(-n3cccc3)s2)CC1 | / | 0.05 | -6.9* | -2 | 419* | 181
Cc1onc(-c2ccccc2Cl)c1C(=O)OCC(=O)N1CCCc2ccccc21 | / | -0.15 | -0.75 | 0.54 | / | /
CCN(CC)S(=O)(=O)c1cccc(C(=O)NC(C(=O)Nc2nnc(C3CC3)s2)C(C)C)c1 (configuration not stated) | / | -0.059 | -2.6* | / | 544 | 256
CC(=O)Oc1ccc2oc(=O)c3c(c2c1)CCCN3C(=O)CN1CCN(c2ncccn2)CC1 | / | 0.39 | 0.12 | 0.8 | / | /
CC(=O)Oc1ccc(-c2ccc(C(=O)O)cc2)cc1 | -2 | 0.23 | 1.4 | 0.0087 | / | /
CC(C)COC(=O)Cn1cnc2ccc(Br)cc2c1=O | 17 | -0.26 | -0.02 | 0.01 | / | /
COc1ccccc1/C=c1\sc2nc(-c3cccs3)nn2c1=O | -39 | -0.22 | 1.2 | 0.44 | / | /
Cc1cc(NC(=O)CSc2cn(C)c3ccccc23)no1 | -14 | 1.1 | 0.00036 | -0.62 | / | /
CC(=O)N1CCN(c2ccc(NC(=O)c3ccc(C)cc3)cc2)CC1 | -33 | / | / | / | / | /
CCc1nc2ccccc2c(C(=O)OCC(=O)NCCCN2CCCC2=O)c1C | -40 | 0.35 | -0.4 | 0.79 | / | /
CCOC(=O)Nc1ccc(S(=O)(=O)Nn2cnnc2)cc1 | -32 | -0.27 | 0.23 | / | / | /
Cc1cc2nc(CCN(C(=S)NCC(C)C)C3CCCC3)[nH]c2cc1C | -3 | / | / | / | / | /
Cc1nc2ccccn2c1/C(O)=C1\C(=O)C(=O)N(CCCN(C)C)C1c1ccc(Cl)cc1 (configuration not stated) | / | -0.94 | 1.3 | 0.051 | / | /
CC(C)(C)C(=O)OCC1OC(n2cnc(C(N)=O)n2)C(O)C1O (configuration not stated) | -84 | -0.64 | -11* | / | 578 | 202
O=C(CS(=O)(=O)c1c[nH]c2ccccc12)NC1CCCCC1 | 28 | / | / | / | / | /
CCOC(=O)N1CCC(NC2CCCCCCC2)CC1 | 15 | -0.23 | -11* | -0.77 | 100* | 219
CCn1c(SCC(N)=O)nnc1-c1cc2c(C)nn(-c3ccccc3)c2s1 | / | 0.75 | -2.7* | 1.7 | 489 | 160*
CCCn1c(N2CCN(CC(=O)c3c[nH]c4ccccc34)CC2)nc2c1c(=O)[nH]c(=O)n2C | -29 | 0.38 | -1.2 | -0.66 | / | /
CC(C)CN(CC(C)C)S(=O)(=O)N1CCC(C(=O)NCCc2ccc(Cl)cc2)CC1 | -19 | / | / | / | / | /
Cc1nc2c(C(=O)N3CCN(c4ccccn4)CC3)cnn2c(C)c1Cc1cccc(Cl)c1 | 1 | 2.2 | -2.3* | -0.13 | 606 | 249
CC(C)(C)P(=O)(CO)c1ccccc1 (configuration not stated) | 14 | -0.38 | -2.5* | 0.56 | 508 | 195
COc1cc(-c2nnc(-c3cccnc3)o2)cc(OC)c1OC | -18 | 0.58 | -0.2 | 1.5 | / | /
CC(CN(C)Cc1ccccc1)OC(=O)c1ccc2c(c1)OCCO2 (configuration not stated) | / | 0.61 | -3.2* | -0.039 | 323* | 223
SMILES | mHtt clearance | M1 ag | M1 antag | D1 allo mod | M1 antag confirm | mGluR4 antag
Cc1ccccc1-n1c(SCC(=O)c2cc(C)n(C)c2C)nnc1-c1ccncc1 | -6 | 1.6 | -1.1 | 0.24 | / | /
O=C(CCCN1C(=O)c2cccc3cccc(c23)C1=O)N1CCc2ccccc2C1 | 5 | / | / | / | / | /
Cc1cc(N2CCN(c3ccccc3)CC2)nc(-c2ccccc2)n1 | / | -2.6 | -0.79 | 0.37 | / | /
COc1cc(Br)cc(CN2CCN(C/C=C/c3ccccc3)CC2)c1O | -14 | -0.81 | -16* | -1 | 48* | 222
CCOC(=O)N1CCN(C(=O)c2ccc3c(=O)n(CCc4ccccc4)c(=O)[nH]c3c2)CC1 | / | -0.98 | -5.1* | -0.18 | 296* | 246
COCCN(C(=O)Cn1nnc2ccccc21)C(C(=O)NC1CCCC1)c1cccc(OC)c1OC (configuration not stated) | / | -0.32 | -3.9* | -1.1 | 600 | 217
O=S(=O)(Nc1ccccn1)c1ccc(C2CCCCC2)cc1 | 11 | / | / | 0.5 | / | /
CCc1nnc(SCC(=O)N2CCCc3ccccc32)nc1CC | -45 | 0.25 | -3.3* | -0.51 | 655 | 239
CCSc1nnc(-c2cccnc2)n1-c1ccc(Cl)c(C)c1 | -72 | / | / | / | / | /
CCn1cc(C2=NC(C(C)C)CO2)c2ccccc21 (configuration not stated) | / | -0.76 | -6.5* | -1.5 | 412* | 270
O=C(NCCCc1ccccc1)C1CCN(c2nnc(-n3cccc3)s2)CC1 | -69 | -1.3 | -0.3 | / | / | /
CNc1nc(N)c(C(=O)C(C)(C)C)s1 | 12 | 1.2 | -1.8* | / | 599 | 260
Cc1cc(NC(=O)COC(=O)CCC(=O)c2ccc(F)cc2)no1 | / | -0.96 | 0.47 | 1.9 | / | /
CCCSc1nnc2c(n1)OC(c1cccn1C)N(C(C)=O)c1ccccc1-2 (configuration not stated) | -42 | 0.28 | -10* | -0.09 | 23* | 229
CCCCCn1nc(-c2ccccc2)c2nc3ccccc3nc21 | 6 | / | / | / | / | /
CCCc1[nH]nc2c1C(Cc1ccccc1)C(C#N)=C(N)O2 (configuration not stated) | 33 | 0.3 | -2.2* | 0.0066 | 642 | 239
CN1CCc2c(sc3ncn4nc(-c5ccccc5O)nc4c23)C1 | / | -0.13 | -3.7* | / | 353* | 248
Cc1cccc(C)c1NC(=O)CSc1nnc(CCCCCNC(=O)OC(C)(C)C)o1 | 12 | -0.37 | 0.75 | -1.2 | / | /
COc1ccc(C2(CN(C(C)=O)C(C)=O)CCCC2)cc1OC | / | -0.95 | -14* | 0.39 | 546 | 197
Cc1ccc(N2C(=O)CC3(CC4C=CC3C4)C2=O)cc1 (configuration not stated) | -50 | 0.088 | 0.54 | 0.77 | / | /
CN1/C(=C\C(=O)c2ccco2)c2ccccc2CC1(C)C | -26 | -0.14 | -2.9* | -0.46 | 641 | 244
COc1ccc(S(=O)(=O)NNC(=O)c2csc(-n3nc(C)cc3C(F)(F)F)n2)cc1 | -5 | / | / | / | / | /
Cc1ccc(S(=O)(=O)N(CC(=O)N2CCC(C(N)=O)CC2)c2cccc(C(F)(F)F)c2)cc1 | / | -0.3 | -7.3* | -0.95 | 624 | 217
CC1CC(C)CN(CC(C)(C)NS(=O)(=O)c2ccccc2)C1 (configuration not stated) | / | 1.5 | -2.6* | / | 548 | 246
COc1ccc(OC)c(S(=O)(=O)Nc2ccc3oc4c(c3c2)C(=O)CCC4)c1 | -64 | -0.7 | -1.3* | -0.0095 | 687 | 178
